Measurements: PubChem BioAssay AID720536 (National Center for Advancing Translational Sciences (NCATS), 2013)
Out of some 1,600 compounds screened, about 650 (41%) were called active. Another 39% or so got no clear call; they are omitted. Calls come from the whole dose curve; as a rule, active = well fitted inhibition curve with a large enough effect; inconclusive = small, poorly fitted or top-dose-only effect; inactive = no such curve, though single readings can be large or run the other way. So high a share suggests a set chosen from earlier hits. The entries come from a sample that favours actives as a whole.
Potency is the fitted concentration of half-maximal effect.

Test: qHTS for Inhibitors of TGF-b: CCL64 Cells Orthogonal Assay for Cherry Picks; note: nearly all actives have a fitted effect of over 65% in size
Details: CCL64 CAGA-GFP reporter, TGF-b stimulated, GFP fluorescence, 18 h; series mostly up to 46.1 µM; activity, negative = inhibition: at the top concentration
Text: TGF-b is a main component in the TGF-b signaling pathway which plays diverse roles in cellular and development pathways. TGF-b is the mediated by the transcription factors Smads. Although the Smad-dependent pathway is the primary canonical TGF-b signaling node, TGF-b1 can also activate alternative signaling pathways, including those involving MAPK (ERK, JNK and p38). This interaction may mediate or enhance Smad-dependent responses, or can exert Smad-independent effects. The complexity of this signaling cascade allows the TGF-b superfamily to perform unique, overlapping or redundant functions. We believe that targeting the TGF-beta pathway at the Smad-transcription factor level may eliminate the consequences of disrupting the entire pathway and offer specificity without affecting other signaling pathways. Smad3 is the primary transducer of TGF-b's signals and Smad3 regulates many functions attributed to TGF-b signaling. We hypothesize that Smad3 inhibitors will selectively eliminate Smad3-specific TGF-beta signals without undesired off-target effects. We aim to identify Smad3-small molecule antagonists using a quantitative high throughput screening (qHTS) approach. A high-throughput assay was developed to screen the NIH Molecular Libraries Small Molecule Repository (MLSMR). This is a cell based assay, where TGF-b is tagged with GFP. This orthogonal assay was run using CCL64 cells (as opposed to HepG2); activity was desired in this assay as this indicated the hits identified from the screen are not a cell-based artifact. MH087449NIH Chemical Genomics Center [NCGC] NIH Molecular Libraries Probe Centers Network [MLPCN] MLPCN Grant: MH087449 Assay Submitter (PI): Sushil Rane, National Institute of Diabetes and Kidney Diseases
Suspensions of trypsinized CCL64 CAGA-GFP cells were dispensed into white, tissue culture-treated, solid 1536-well plates at 5uL/well (1000 cells/well final concentration) in DMEM medium supplemented with 1% FBS. Plates were incubated at 37 degrees C for 2 hours, after which 23 nL of compounds or DMSO were delivered to each well using a pin tool. One uL of recombinant TGF-beta in DMEM (1% FBS) was then dispensed (500 pg/mL final concentration), and plates were incubated at 37 degrees C for 18 hours. The plates were measured on an Acumen eX3 Explorer plate reader for GFP fluorescence (ex488/em500-530). GFP values were calculated by determining the mean GFP fluorescence of individual cells, and compiling these values for each well to determine a total well GFP signal. The %Activity was determined from the corrected fluorescence values. A titration of the known TGF-B inhibitor SB431542 was included to monitor plate performance, while unstimulated […] (-TGF-B) control wells were used to normalize %Activity of identified inhibitors; unstimulated wells corresponded to 100%Activity (full inhibition), while stimulated cell controls (+DMSO) were used to normalize 0%Activity (no inhibition). Concentration-response curves were fitted to the signals arising from the resulting fluorescence. The concentration-effect curves were then classified based on curve quality (r2), response magnitude and degree of measured activity, and compounds were subsequently categorized based on their curve class.
For `Cc1cccc(CS(=O)(=O)c2ncc(Cl)c(C(=O)Nc3ccc(F)cc3)n2)c1`, the Potency was 4.61 µM (active).
For `CC(=O)c1ccc(-c2cnc3c(NC=O)cc(-c4cccc(NS(C)(=O)=O)c4)cn23)cc1`, the Potency was 5.17 µM (active).
In the case of `COc1cccc(CNc2nc(NCc3ccccc3OC)nc3ccsc23)c1`, the Potency is reported as 18.4 µM (active).
In the case of `COc1cc(NC(=O)c2[nH]cnc2C(N)=O)cc(C(=O)Nc2cccc(C(F)(F)F)c2)c1`, the Potency is reported as 9.2 µM (active).
With `COc1ccc(-c2onc(C)c2-c2ccc3c(c2)OCCO3)c(O)c1` the Potency was 14.6 µM (active).
In the case of `CCCc1cc(-c2n[nH]c(=S)n2CC)c2ccccc2n1`, the “activity, negative = inhibition” value is reported as -6.24% (inactive).
With `Cc1ccc(-c2nc3ccc(Br)cn3c2Cc2ccccc2C(F)(F)F)cc1` the “activity, negative = inhibition” value was 2.1% (inactive).
With `Cc1cc(C)cc(N(CC(=O)N2CC=C(c3ccccc3)CC2)S(=O)(=O)c2c(C)noc2C)c1` the Potency was 10.3 µM (active).
With `Cc1nc(/N=C(\N)NC(=O)NC2CCCCC2)nc2ccccc12` the Potency was 20.6 µM (active).
With `CCCOc1ccccc1C1CC(=O)Nc2cc3c(cc21)OCO3` (centres undefined) the Potency was 13 µM (active).
In the case of `Cc1ccc(C)c(S(=O)(=O)N2CCN(CC(=O)Nc3ccc([N+](=O)[O-])cc3)CC2)c1`, the “activity, negative = inhibition” value is reported as -18.2% (inactive).
With `O=C(NC1=CC(=O)c2ccccc2C1=O)c1ccccc1` the Potency was 3.66 µM (active).
For `CN(C)CCNC(=O)c1ccc(Cl)c2cc3ccccc3nc12`, the Potency was 4.61 µM (active).
With `COc1cc(NC(=O)c2ccccc2NS(=O)(=O)c2ccc(Cl)s2)cc(OC)c1` the Potency was 4.61 µM (active).
For `COc1ccc(CC(=O)Nc2ccccc2NC(=O)c2ccco2)cc1OC`, the “activity, negative = inhibition” value was -5.76% (inactive).
For `Clc1ccc(Nc2nc(-c3cccs3)cs2)nc1`, the Potency was 29.1 µM (active).
With `OCC1OC(n2cnc3c(N4CCCC4)ncnc32)C(O)C1O` (centres undefined) the “activity, negative = inhibition” value was 1.41% (inactive).
With `O=C(/C(=C/c1cccc(Cl)c1)c1nc2ccccc2[nH]1)c1ccccc1` the Potency was 4.61 µM (active).
In the case of `Clc1ccc2c(c1)C1=C(C(c3ccncc3)O2)C(c2ccc(Br)cc2)n2ncnc2N1` (centres undefined), the Potency is reported as 10.3 µM (active).
With `CC1CCc2c(nc3ncnn3c2Nc2ccc(OC(F)(F)F)cc2)C1` (centres undefined) the “activity, negative = inhibition” value was 22.3% (inactive).
In the case of `Cn1c(=O)n(C)c2cc(S(=O)(=O)N3CCCc4ccccc43)ccc21`, the “activity, negative = inhibition” value is reported as 1.1% (inactive).
In the case of `COC(=O)COc1cccc2c(=O)n(CC(=O)NCc3ccccc3)ccc12`, the “activity, negative = inhibition” value is reported as -25.2% (inactive).
With `Cc1ccc(S(=O)(=O)Nc2ccc3c(c2)C(=O)N([C@H](C)CO)C[C@@H](C)[C@@H](CN(C)C(=O)Nc2cccc4ccccc24)O3)cc1` the “activity, negative = inhibition” value was 9.21% (inactive).
With `CN(C)c1nc(N)nc(CSc2nnnn2-c2cccc3ccccc23)n1` the “activity, negative = inhibition” value was 7.15% (inactive).
With `COc1ccc(-c2csc(NC3OC(=O)c4ccccc43)n2)cc1` (centres undefined) the Potency was 11.6 µM (active).
With `Cc1cccc(NC(=O)c2nc(S(=O)(=O)Cc3ccccc3)ncc2Cl)c1` the Potency was 2.59 µM (active).
For `O=C(Nc1ccc(C2CC2(Cl)Cl)cc1)c1cccc([N+](=O)[O-])c1` (centres undefined), the Potency was 14.6 µM (active).
In the case of `COc1c(C(C)C)oc2cc3oc(=O)ccc3cc12`, the “activity, negative = inhibition” value is reported as 2.12% (inactive).
In the case of `O=[N+]([O-])c1ccccc1S(=O)(=O)Nc1cccc2cccnc12`, the Potency is reported as 8.2 µM (active).
For `Fc1cc(F)c2nc(Nc3nc4c(F)cccc4s3)sc2c1`, the “activity, negative = inhibition” value was -1.33% (inactive).
In the case of `CCOC(=O)C1=C(N)N(c2ccc(C)cc2)C2=C(C(=O)CCC2)C1c1cccs1` (centres undefined), the Potency is reported as 23.1 µM (active).
In the case of `c1ccc2cc3c(NCCN4CCOCC4)ccnc3cc2c1`, the Potency is reported as 13 µM (active).
With `CC(=NNC(=S)N1CCCCCC1)c1ccccn1` the Potency was 4.11 µM (active).
In the case of `O=C(Nc1ccc(Br)cn1)c1ccc([N+](=O)[O-])o1`, the Potency is reported as 13 µM (active).
For `COc1cccc2sc(N(CCCN(C)C)C(=O)CCS(=O)(=O)c3ccccc3)nc12`, the Potency was 2.91 µM (active).
With `O=C(CCC(=O)N1CCN(S(=O)(=O)c2ccc(Cl)cc2)CC1)NCc1cccc(C(F)(F)F)c1` the “activity, negative = inhibition” value was -42.6% (inactive).
For `OCCCNc1nccc(-c2cc(Nc3cccc(Cl)c3)ncn2)n1`, the Potency was 1.3 µM (active).
With `COc1cc(/C=C2\Oc3ccc(C#Cc4ccc(O)cc4)cc3C2=O)cc(OC)c1` the Potency was 5.17 µM (active).
In the case of `COc1ccc2nc(N3CCN(C(=O)c4ccc([N+](=O)[O-])o4)CC3)sc2c1`, the “activity, negative = inhibition” value is reported as -29.7% (inactive).
For `Cc1cccc2sc(N(CCCN(C)C)C(=O)CCS(=O)(=O)c3ccccc3)nc12`, the Potency was 3.26 µM (active).
For `COc1cc(NC(=O)COC(=O)c2ccc([N+](=O)[O-])s2)cc(OC)c1OC`, the “activity, negative = inhibition” value was -10.9% (inactive).
In the case of `CCCOc1ccc(F)cc1-c1cc(C(=O)Nc2ccc(F)c(Cl)c2)[nH]n1`, the Potency is reported as 25.9 µM (active).
In the case of `Cc1ccc(CN2CC(N3CCC(Cc4ccccc4)CC3)CS2(=O)=O)cc1` (centres undefined), the “activity, negative = inhibition” value is reported as -13.3% (inactive).
With `COc1ccc(CNC(=O)C[C@H]2C[C@H](C(=O)N3CCOCC3)[C@@]3(CCC4CCCC4)c4[nH]c5ccc(Cl)cc5c4CCN3C2=O)cc1OC` the Potency was 5.17 µM (active).
